Data published in PubChem BioAssay (NCI).
Compounds without any hit were thinned out: in the full panel of roughly 83,000, 20% have a hit.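 The endpoint reported here, percent growth, reads 100 for growth as untreated, 0 for no net growth and -100 for all cells dead.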 A number with no mark means an inactive call. The source made the active and inactive calls. The calls were made as follows: active = growth percent below 10; inactive = the rest.

test system: HL-60(TB) leukemia; test: NCI-60 one-dose screen, 48 h (100 = growth as untreated, 0 = no growth, -100 = all killed); settings: 10 µM unless noted

First: COc1ccc([C@H]2c3[nH]c4ccccc4c3C[C@H]3C(=O)N(C4CCN(Cc5c(Cl)cccc5Cl)CC4)CC(=O)N23)c(OC)c1
Second: CCNC(=O)N1CCc2cc(OC)c(OCCc3ccc(OC)cc3)cc2C1c1ccc(OC)cc1C (stereo not given)
The growth of the first is higher: 97% for the first, 23.9% for the second.

Compared with Fc1cc(F)cc(NNC(=S)c2ccccc2)c1, CC/C(=C(/c1ccc(Cl)cc1)c1ccc(OCCN)cc1)c1ccccc1 is higher in growth: 30.5% for the first, 43.4% for the second.

Compared with CCOc1cccc(-c2nc3sccn3c2-c2ccnc(S(C)(=O)=O)n2)c1, COc1ccc(S(=O)(=O)NCCCNc2nccc(-n3cnc4ccccc43)n2)cc1 is higher in growth: 36.9% for the first, 110% for the second.

First: Cc1nc(-c2cc3ccccc3oc2=O)ccc1C(=O)/C=C/c1ccc(N2CCOCC2)cc1
Second: Clc1ccc2c(OCCCN3CCOCC3)c3oc4ccccc4c3nc2c1
The growth of the first is lower: 38.7% for the first, 42.1% for the second.

Compared with COc1cc(OC)c(C2SCC(=O)N2Nc2ncnc3ccccc23)cc1OC (stereo not given), CCCCCCCn1cc2c(NCCc3ccccc3)ncnc2n1 is higher in growth: 103% for the first, 106% for the second.

First: CC(C)(C)Nc1nc2c(OCCc3ccccc3)cccn2c1-c1ccc([N+](=O)[O-])cc1
Second: CCOC(=O)c1c(Nc2ccccc2)nn2c(N)c(C#N)c(-c3ccc(Cl)cc3)nc12
The growth of the first is lower: 47.4% for the first, 102% for the second.

First: C#Cc1nc(C2=C(C)C(=N\O)/C(=N/O)C2)cs1
Second: O=C(/C=C/C=C/c1csc(Br)n1)NO
The growth of the first is higher: 81.7% for the first, 58.4% for the second.

Compared with CCNC(=O)Oc1ccc(/C(=C(/C)c2ccc(OC)cc2)c2ccc(OCCN3CCCCCC3)cc2)cc1, CCNC(=O)Oc1ccc(/C(=C(/C)c2ccc(Cl)cc2)c2ccc(OCCN3CCCC3)cc2)cc1 is higher in growth: 22.5% for the first, 56.2% for the second.

Going from Nc1c(C(=O)c2ccccc2)sc2nc(-c3cnccn3)cc(-c3cccs3)c12 to COc1ccc2[nH]cc(-c3nn4cc(-c5ccncc5)nc4s3)c2c1, the growth falls from 108% to 54.9%.

First: CC(c1ccccc1)N1CSc2nc3ncncc3n2C1 (stereo not given)
Second: NC1=NC2(CCCC2)N(c2ccc(S(=O)(=O)Nc3nccs3)cc2)C(N)=N1
The growth of the first is lower: 17.4% for the first, 102% for the second.

Compared with C=C(C)[C@@H]1CC[C@]2(C(=O)NCCCCCN(CCC#N)CCC#N)CC[C@]3(C)[C@H](CC[C@@H]4[C@@]5(C)CCC(=O)C(C)(C)[C@@H]5CC[C@]43C)[C@@H]12, CCCCCc1ccc(S(=O)(=O)Nc2cccc(-c3csc(NC(=O)CN4CCN(CCO)CC4)n3)c2)cc1 is lower in growth: 127% for the first, 66.3% for the second.

Going from O=C(CSc1nc2sc3c(c2c(=O)n1-c1ccc(Cl)cc1)CCCC3)N/N=C/c1ccc(F)cc1 to O=C(CN1CCN(c2cc(=O)[nH]c3ccc(F)cc23)CC1)Nc1ccc(Cl)cc1, the growth falls from 97.9% to 87.6%.

Going from CCOC(=O)c1c(NC(=O)c2ccc(F)cc2F)sc2c1CCC(=O)C2 to CC(C)C[C@@H]1N[C@@]2(C(=O)Nc3ccccc32)[C@@H](c2ccc(F)cc2)[C@@H]1C(=O)c1ccc(O)cc1, the growth rises from 91.9% to 105%.

First: O=C(Cn1cc(CN2C(=O)c3ccc([N+](=O)[O-])cc3C2=O)nn1)Nc1ccccc1Br
Second: COc1cc(C(C)=C(c2ccc(OCCN(C)C)cc2)c2ccc(OCCN(C)C)cc2)ccc1F
The growth of the first is lower: 101% for the first, 105% for the second.

With CSc1ccc(/C(=N/N=C(N)N)c2ccc(Cl)cc2)cc1 the growth was -45.1% (active).
With CCOC(=O)c1c(NCC(=O)Nc2cccc([N+](=O)[O-])c2)sc(C(C)=O)c1C the growth was -18.4% (active).
For O=C(NNc1nc2cc(F)cc(F)c2n2cccc12)c1ncccn1, the growth was -2.92% (active).
Oc1ccc(-c2nnc(SCc3ccc(O)c4ncccc34)o2)cc1 was tested, and the growth was 5.77% (active).
In the case of COc1cc(/C=N/n2cnc3oc(-c4ccccc4)cc3c2=N)cc(CN2CCCCC2)c1O, the growth is reported as -17.1% (active).
CNC(=O)c1c(NC(=O)c2ccc(F)cc2F)sc2c1CCC(=O)C2 was tested, and the growth was -12.6% (active).
In the case of C#Cc1ccc(C(=O)NCc2ccc(/C=C/C(=O)c3nccn3C)cc2)cc1, the growth is reported as 0.695% (active).
With NC(=O)c1cc(-c2ccc3ncnc(N4CCc5cc(F)c(Cl)cc54)c3c2)cnc1N the growth was -4.97% (active).
O=C(NNc1nc2cc(F)ccc2n2c(CN3CC4(COC4)C3)ccc12)c1cnccn1 was tested, and the growth was -30.1% (active).
In the case of NCCN1CCN(c2nc(-c3ccccc3)nc3nc(-c4ccccc4)oc23)CC1, the growth is reported as -5.94% (active).
O=C(CCCCCCN1CC(=O)N2[C@@H](c3cccc(Br)c3)c3[nH]c4ccccc4c3C[C@H]2C1=O)NO was tested, and the growth was 6.52% (active).
With O=C(CCCCCCNC(=O)c1csc(Br)n1)NO the growth was 5.2% (active).
